This passage reports composite z-score and z-score results from PubChem BioAssay.

The structures appear in SMILES notation. Activity calls are given as the source filed them.

Test [1] in a line: binders of probe aFSTL3 on microarray, primary screen, stem cell growth factor project, biochemical, small-molecule microarray, fluorescence 635/667 (AID 1064).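 Also: measures binding of the biotinylated anti-FSTL3 antibody to printed compounds.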 The following applies: higher = more signal.
Test [2] in a line: binders from COS7 lysate, DM2A8 probe, primary screen, torsin A project, cell lysate, small-molecule microarray, fluorescence 635/667 (AID 1065). The following applies: higher = more signal, COS7 lysate expressing mutant human TOR1A.
Test [3] in a line: binders of probe aFGF2 on microarray, primary screen, stem cell growth factor project, biochemical, small-molecule microarray, fluorescence 635/667 (AID 1067).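 Also: measures binding of biotinylated aFGF2 protein to printed compounds on slides; z-score merges feature fluorescence and signal-to-noise across triplicate slides.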 The following applies: higher = more signal.
A short description of test [4]: binders of probe aFGF10 on microarray, primary screen, stem cell growth factor project, biochemical, small-molecule microarray, fluorescence 635/667 (AID 1071).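 Also: score merges 667 nm spot intensity and signal to noise from triplicate slides.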 The following applies: higher = more signal.
Test [5] has as its target Neurogenic locus notch homolog protein 2 (Homo sapiens) (UniProt Q04721). The experiment in a line: Notch2 binders on small-molecule microarrays, primary screen, biochemical, small-molecule microarray, 635 nm fluorescence, stem cell growth factors (AID 1073). The following applies: Notch2 binding, higher = more signal.
Test [6] addresses Pro-neuregulin-1, membrane-bound isoform (Homo sapiens) (UniProt Q02297). Description: NRG1 binders on small-molecule microarrays, primary screen, psychiatric disease protein project, biochemical, small-molecule microarray, fluorescence 635/667 (AID 1075).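 Also: score combines 667 nm spot fluorescence with signal to noise.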 The following applies: NRG1 binding, 635 nm fluorescence, higher = more signal.
Test [7] relates to Neuregulin-1 EGF-like domain. The experiment in a line: binders of neuregulin-1 EGF-like domain, primary screen, biochemical, small-molecule microarray, 635 nm fluorescence (AID 1081).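 Also: binding of the protein to compounds printed on small-molecule microarray slides.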 As to conditions: small-molecule microarray binding, higher = more signal.
Test [8] can be described thus: FRG1 promoter luciferase signal modulators, primary screen, FRG1 inhibition for FSHD, cell-based, C2C12 myotubes, firefly/Renilla luciferase, luminescence (AID 1084). The following applies: higher = more signal, called active from +8 up or from −8 down.
Test [9] can be described thus: binders of probe aFST on microarray, primary screen, stem cell growth factor project, biochemical, small-molecule microarray, fluorescence 635/667 (AID 1086).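 Also: score merges 667 nm fluorescence with signal-to-noise of each printed compound spot.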 The following applies: higher = more signal.
Test [10] in a line: binders of probe aHhip on microarray, primary screen, stem cell growth factor project, biochemical, small-molecule microarray, fluorescence 635/667 (AID 1087).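 Also: score merges spot fluorescence at 667nm with spot signal to noise ratio.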 As to conditions: higher = more signal.

Chain of Pro-neuregulin-1, membrane-bound isoform (Homo sapiens) (Q02297 whole entry, looked up, the tested form may be a part, canonical isoform): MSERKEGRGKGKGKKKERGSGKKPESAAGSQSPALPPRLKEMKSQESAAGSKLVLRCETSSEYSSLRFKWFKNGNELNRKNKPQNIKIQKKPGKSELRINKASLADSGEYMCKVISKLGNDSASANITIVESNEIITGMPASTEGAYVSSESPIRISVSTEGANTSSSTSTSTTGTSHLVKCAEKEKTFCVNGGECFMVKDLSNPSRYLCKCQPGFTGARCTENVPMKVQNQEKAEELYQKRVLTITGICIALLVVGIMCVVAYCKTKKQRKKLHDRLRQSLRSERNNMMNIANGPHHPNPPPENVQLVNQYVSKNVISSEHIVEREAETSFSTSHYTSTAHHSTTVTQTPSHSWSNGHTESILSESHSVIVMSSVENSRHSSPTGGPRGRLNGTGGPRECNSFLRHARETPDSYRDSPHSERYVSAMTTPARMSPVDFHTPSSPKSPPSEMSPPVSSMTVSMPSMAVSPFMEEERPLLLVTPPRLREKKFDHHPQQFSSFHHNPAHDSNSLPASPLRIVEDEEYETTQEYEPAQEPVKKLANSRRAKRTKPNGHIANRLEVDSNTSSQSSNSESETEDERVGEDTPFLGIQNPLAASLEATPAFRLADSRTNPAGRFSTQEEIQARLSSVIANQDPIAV
Chain of Neurogenic locus notch homolog protein 2 (Homo sapiens) (Q04721 whole entry, looked up, canonical isoform): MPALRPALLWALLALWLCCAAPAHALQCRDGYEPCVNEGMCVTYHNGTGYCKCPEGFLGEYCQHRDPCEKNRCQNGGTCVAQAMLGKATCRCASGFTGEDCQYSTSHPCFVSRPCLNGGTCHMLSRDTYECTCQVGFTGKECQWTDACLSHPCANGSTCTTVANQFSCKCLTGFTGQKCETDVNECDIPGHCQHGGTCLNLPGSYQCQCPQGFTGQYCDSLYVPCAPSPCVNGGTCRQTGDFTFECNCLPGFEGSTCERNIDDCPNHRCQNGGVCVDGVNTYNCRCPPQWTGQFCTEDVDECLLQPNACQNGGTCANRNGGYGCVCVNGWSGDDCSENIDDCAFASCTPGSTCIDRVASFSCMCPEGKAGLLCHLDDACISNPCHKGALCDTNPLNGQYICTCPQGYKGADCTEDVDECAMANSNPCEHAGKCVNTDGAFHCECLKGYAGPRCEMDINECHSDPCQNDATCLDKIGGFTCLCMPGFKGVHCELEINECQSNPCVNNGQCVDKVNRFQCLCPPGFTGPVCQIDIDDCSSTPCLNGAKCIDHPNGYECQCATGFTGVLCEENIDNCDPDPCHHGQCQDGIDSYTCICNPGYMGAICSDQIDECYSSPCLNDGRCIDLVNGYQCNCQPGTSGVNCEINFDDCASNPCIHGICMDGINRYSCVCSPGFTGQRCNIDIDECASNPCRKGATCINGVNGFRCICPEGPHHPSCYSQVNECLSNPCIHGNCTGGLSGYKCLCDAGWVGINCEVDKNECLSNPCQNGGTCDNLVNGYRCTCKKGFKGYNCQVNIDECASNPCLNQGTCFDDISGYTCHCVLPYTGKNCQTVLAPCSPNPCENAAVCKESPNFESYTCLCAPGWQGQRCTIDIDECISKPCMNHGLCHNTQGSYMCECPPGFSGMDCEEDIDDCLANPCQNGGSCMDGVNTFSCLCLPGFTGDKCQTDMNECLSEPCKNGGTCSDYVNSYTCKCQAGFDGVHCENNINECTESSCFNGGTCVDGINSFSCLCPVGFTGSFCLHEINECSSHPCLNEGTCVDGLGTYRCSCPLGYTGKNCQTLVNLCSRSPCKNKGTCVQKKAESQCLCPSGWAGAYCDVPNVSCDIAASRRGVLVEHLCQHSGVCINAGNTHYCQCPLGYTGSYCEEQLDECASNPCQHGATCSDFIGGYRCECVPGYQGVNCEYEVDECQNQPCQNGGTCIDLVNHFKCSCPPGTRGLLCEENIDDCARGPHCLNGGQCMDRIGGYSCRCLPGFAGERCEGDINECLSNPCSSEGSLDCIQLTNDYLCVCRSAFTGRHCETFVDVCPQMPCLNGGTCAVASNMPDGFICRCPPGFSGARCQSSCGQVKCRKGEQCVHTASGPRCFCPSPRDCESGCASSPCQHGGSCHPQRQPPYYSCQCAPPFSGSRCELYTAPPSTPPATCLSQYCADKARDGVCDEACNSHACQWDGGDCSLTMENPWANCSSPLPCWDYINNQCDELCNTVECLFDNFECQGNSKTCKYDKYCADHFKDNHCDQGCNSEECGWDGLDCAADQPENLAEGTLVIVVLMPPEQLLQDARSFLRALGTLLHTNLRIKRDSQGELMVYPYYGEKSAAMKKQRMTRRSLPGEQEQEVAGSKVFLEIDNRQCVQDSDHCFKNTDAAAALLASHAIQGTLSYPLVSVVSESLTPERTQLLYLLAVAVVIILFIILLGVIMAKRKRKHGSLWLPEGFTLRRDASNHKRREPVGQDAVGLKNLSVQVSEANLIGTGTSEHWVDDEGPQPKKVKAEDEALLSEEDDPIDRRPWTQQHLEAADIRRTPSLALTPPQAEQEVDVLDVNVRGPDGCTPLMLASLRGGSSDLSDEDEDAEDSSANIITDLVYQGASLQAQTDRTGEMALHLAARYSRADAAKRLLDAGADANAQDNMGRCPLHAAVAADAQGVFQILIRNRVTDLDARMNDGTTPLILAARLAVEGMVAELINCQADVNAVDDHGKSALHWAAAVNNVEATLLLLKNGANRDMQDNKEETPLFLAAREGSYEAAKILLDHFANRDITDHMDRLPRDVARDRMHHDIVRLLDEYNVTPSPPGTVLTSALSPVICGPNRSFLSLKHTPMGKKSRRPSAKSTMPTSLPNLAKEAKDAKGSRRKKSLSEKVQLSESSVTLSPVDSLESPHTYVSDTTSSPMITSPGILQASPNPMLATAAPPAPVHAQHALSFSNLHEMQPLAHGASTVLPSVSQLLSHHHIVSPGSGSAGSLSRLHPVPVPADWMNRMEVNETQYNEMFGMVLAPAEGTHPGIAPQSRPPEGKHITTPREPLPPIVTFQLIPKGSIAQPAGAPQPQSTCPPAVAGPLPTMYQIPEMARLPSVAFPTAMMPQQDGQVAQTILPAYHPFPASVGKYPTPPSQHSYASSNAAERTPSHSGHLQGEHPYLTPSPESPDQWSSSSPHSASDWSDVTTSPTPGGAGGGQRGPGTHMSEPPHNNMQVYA

Regarding `COc1ccc([Si](C)(C)[C@H]2[C@H](CCO)O[C@@]3(C(=O)N(Cc4cccc(N5C(=O)COc6ccccc65)c4)c4ccccc43)[C@@H]2C)cc1`, the composite z-score in test [1] was 0.295; in [2], 0.15; in [3] it was -0.0877; in [4], 0.126; in test [5], -0.298; in test [6] it was 0.727. In addition, the composite z-score in [7] was 0.828; in test [9], -0.203; in [10] it was -0.333. For the same compound, the z-score in test [8] was -2.07 (inactive).

On to `CCOC(=O)C[C@H]1[C@H](OC(=O)c2ccccc2-c2ccccc2)[C@@H](NC(=O)C2CCCCC2)c2cc(OCCCO)ccc2N1C(=O)Cc1ccc(OC)cc1`, for which the composite z-score in [1] is 0.0253; in test [2] it was 0.154; in test [3] it was -0.0636; in test [4], 0.253; in [5], 0.231; in test [6], -0.0991. The composite z-score in test [7] is -0.163; in test [9], 0.169; in [10], -0.12. In addition, the z-score in test [8] was 0.277 (inactive).

`C[N+](C)(C)CCCCCCNC(=O)[C@H]1C[C@H]2C(=O)N[C@@H](Cc3ccccc3)C(=O)N2[C@H]1c1ccc(O)cc1`: the composite z-score in [1] is 0.18; in test [2], 0.375; in test [3], -0.0853; in [4], 0.316; in [5] it was 0.224; in test [6] it was 0.736. Further, the composite z-score in test [7] is 1.21; in test [9] it was -0.0859; in test [10] it was 0.0373. In addition, in test [8], the z-score was 2.26 (inactive).

Consider `COC(=O)[C@@]1(Cc2ccc(OC)cc2)[C@H]2c3cc(C(=O)N4CCCC4)n(Cc4cccc5ccccc45)c3C[C@H]2CN1C(=O)c1ccccc1`, for which the composite z-score is 0.176 in [1]; -0.214 in test [2]; 0.401 in [3]; 0.672 in [4]; 1.8 in [5]; 1.42 in test [6]. Moreover, the composite z-score is 0.831 in [7], 0.849 in [9] and -0.115 in test [10]. For the same compound, in [8], the z-score is -0.404 (inactive).

As for `COCCCNC(=O)[C@]1(CCS(=O)(=O)c2ccccc2)N=C(c2ccc(OCCCO)cc2)O[C@@H]1c1ccccc1CN=[N+]=[N-]`, the composite z-score in test [1] is 0.688; in [2], 1.32; in test [3] it was 0.418; in test [4] it was 0.948; in test [5], 1.63; in [6] it was 1.79. For the same compound, the composite z-score in test [7] is 1.14; in test [9], 1.44; in test [10], -0.0518. Moreover, the z-score in test [8] was 0.174 (inactive).

`CCOC(=O)C[C@H]1[C@H](OC(=O)c2cc3ccccc3oc2=O)[C@@H](NC(=O)c2ccc(-c3ccccc3)cc2)c2cc(OCCCO)ccc2N1C(=O)c1ccc2ccccc2n1`: the composite z-score in [1] was -0.494; in test [2], 0.804; in [3], -0.0563; in [4], 0.684; in [5], 0.652; in test [6], 0.751. Besides, the composite z-score in test [7] is 1.03; in test [9], 0.619; in test [10], -0.0994. Moreover, the z-score in [8] was -0.185 (inactive).

As to `COC(=O)c1c(CC[C@@H](CO)NC(=O)N2CCC[C@H]2Cn2cc(Cc3ccccc3)nn2)oc(C(C)=O)c1C(=O)OC`, the composite z-score in test [1] is -0.506; in test [2] it was 0.268; in test [3], -0.0759; in test [4], 0.325; in test [5] it was 0.0554; in [6] it was 0.638. The composite z-score is 1.12 in test [7], 0.22 in test [9] and 0.2 in test [10]. Besides, the z-score in [8] was 0.0223 (inactive).

As to `O=C1O[C@H](c2ccccc2)[C@H](c2ccccc2)N2[C@H]1[C@@H](C(=O)O)[C@]1(C(=O)Nc3ccc(C#CC4=CCCCC4)cc31)[C@H]2c1ccc(O)cc1`, the composite z-score in test [1] was -0.261; in test [2], -0.208; in test [3] it was -0.0899; in [4], 0.728; in test [5], 0.769; in [6], 0.92. In addition, the values for the composite z-score in [7], in [9] and in test [10] were 1.13, 0.189 and -0.121, respectively. Moreover, the z-score in test [8] is -0.179 (inactive).

As to `CN1C(=O)C2C=CC(C(O)C#Cc3ccccc3)N(Nc3ccccc3)C2C1=O` (stereo not given), the composite z-score is 0.247 in [1]; 0.161 in test [2]; 0.111 in test [3]; 1.17 in [4]; 1.7 in test [5]; 1.86 in test [6]. In addition, the composite z-score in [7] is 1.3; in [9], 1.71; in test [10], -0.0024. Moreover, in test [8], the z-score was 2.29 (inactive).

As for `CC(C)Cc1ccc(CN2CC[C@@H](NC(=O)Nc3ccccc3)C2)cc1`, the composite z-score is -0.0474 in [1]; -0.0461 in test [2]; -0.173 in test [3]; 0.118 in test [4]; -0.3 in [5]; -0.54 in [6]. For the same compound, the results for the composite z-score in test [7], in test [9] and in [10] were -0.0603, -0.275 and 0.0505, respectively. Moreover, the z-score in test [8] was -0.445 (inactive).

Turning to `CCCCCCc1nc(C2CC2)cc2c1[Si](C(C)C)(C(C)C)O[C@H]2c1ccccc1`, the composite z-score is 0.0483 in [1]; 0.122 in test [2]; -0.0286 in test [3]; 0.698 in [4]; 0.516 in test [5]; -0.37 in test [6]. For the same compound, the figures for the composite z-score in test [7], in test [9] and in test [10] were -0.903, 0.177 and -0.0618, respectively. For the same compound, the z-score in test [8] was -0.136 (inactive).

For the compound `COc1ccc(-c2nc(-c3ccccc3)c3c(c2C)CO[Si]3(C(C)C)C(C)C)cn1`, the composite z-score was -0.367 in [1]; 0.0662 in [2]; -0.087 in test [3]; 0.296 in test [4]; 0.296 in [5]; -0.199 in [6]. Besides, the composite z-score is -0.196 in test [7], -0.0377 in test [9] and 0.176 in [10]. Further, in test [8], the z-score was 0.702 (inactive).

As to `C=CC[C@]1(C(=O)O)COC(c2ccc(OCCCO)cc2)=N1`, the composite z-score in test [1] was -0.151; in test [2] it was 0.273; in test [3], -0.0538; in [4] it was -0.114; in test [5], 0.675; in test [6], 1.79. In addition, the composite z-score in [7] was 1.07; in [9] it was 0.403; in test [10], -0.249. The z-score in test [8] was 0.519 (inactive).

With `CCCCCCc1nc(-c2cc(C)c(OC)c(C)c2)c(C)c2c1[Si](C(C)C)(C(C)C)OC2`, the composite z-score in test [1] was -0.0656; in [2], 0.0489; in [3], -0.093; in test [4], -0.0949; in test [5], 0.0241; in test [6], -0.391. In addition, the composite z-score is -0.453 in test [7], 0.021 in test [9] and -0.116 in [10]. Moreover, in [8], the z-score is 0.785 (inactive).

For `N#Cc1ccc(NN2C(C(O)c3ccc(F)cc3)C=CC3C(=O)N(c4ccccc4)C(=O)C32)cc1` (stereo not given), the composite z-score is -0.28 in [1]; -0.17 in [2]; 0.183 in test [3]; -0.0175 in test [4]; 0.47 in test [5]; 1.4 in test [6]. Besides, the composite z-score in test [7] is 1.07; in [9] it was 0.87; in [10], -0.353. Besides, in [8], the z-score was 0.0158 (inactive).

Consider `CCCNC(=O)[C@@]1(c2ccc([N+](=O)[O-])cc2)CC(=O)N(C2CCCCC2)[C@@H]1c1ccc(CO)cc1`, for which the composite z-score in test [1] was -0.0597; in test [2] it was 0.256; in [3], -0.0133; in [4], 0.588; in test [5], 1.03; in test [6], 0.675. The composite z-score came to 1.27 in test [7], 0.565 in [9] and 0.113 in test [10]. In addition, the z-score in test [8] is -1.31 (inactive).
